# PubChem BioAssay AID449762 (Southern Research Specialized Biocontainment Screening …, 2010)
# The campaign covered roughly 330,000 compounds. About 1,900 (0.58%) were called active. Another 4% or so got no clear call; they are omitted. A selection follows. Entries with a potency or affinity are not part of this list. Unmarked numbers belong to inactive results. Rule as the data show it: inconclusive = inhibition above about 70% without an active follow-up result; inactive = below that. Where a SMILES comes first, the peptide text is derived from it. [ ]: non-standard residue; d: D form. The star is where a group is joined. ξ: configuration not given here. Cbz = O=C(OCc1ccccc1)*; ξS = NC(CO)C(=O)O
# Test: M. tuberculosis growth inhibition, HTS (AID 449762);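 also: bacterial growth assessed after seven days of incubation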
# Settings: M. tuberculosis H37Rv growth inhibition, 7H9 media; at 25 µM; hits give high values
row,SMILES,inhibition [%]
1,Cc1sc(NC(=O)CN2CCCC2)nc1-c1ccc2c(c1)CCN2C(=O)c1cccc(F)c1,9.15
2,CN(C)C(=N)c1n[nH]nc1SCc1ccc(Cl)c(Cl)c1,-2.06
3,CCOc1ccc(N2C(=O)c3ccc(C(=O)OCc4c(C)noc4C)cc3C2=O)cc1,-11.4
4,CCCN(CC1CC1)C(=O)COC(=O)c1oc2ccc(OCC)cc2c1C,2.37
5,COc1ccc(CNC(=O)c2cc(C3CC3)on2)cc1,8.82
6,O=C(c1ccc(Br)o1)N1CCc2ccccc21,-3.15
7,O=C(NC(=S)N1CCc2ccccc21)c1ccccc1Br,6.29
8,CC(OC(=O)c1cccnc1Cl)C(=O)Nc1ccc2c(c1)OCO2 (stereo not drawn),0.24
9,C=CCOc1cccc(C2C(C(=O)c3ccco3)=C(O)C(=O)N2CCN(CC)CC)c1 (stereo not drawn),-1.23
10,CCCOC(=O)c1cc(-c2ccc(C=O)o2)ccc1Cl,9.94
11,CCOC(=O)c1ccc(-c2ccc(C=O)o2)cc1,12.7
12,CC(C)(C)NC(=O)COC(=O)c1ccc(S(=O)(=O)N2CCCC2)cc1,5.11
13,CN(C)CCCN1C(=O)c2cccc3c([N+](=O)[O-])ccc(c23)C1=O,36.5
14,Cc1nnc(N2C(=O)c3cccc4c([N+](=O)[O-])ccc(c34)C2=O)s1,-2.32
15,Cc1ccc(S(=O)(=O)NCC(=O)OCC(=O)Nc2cccc(S(=O)(=O)NC3=NCCCCC3)c2)cc1,7.74
16,COCCn1cnnc1SCC(=O)Nc1cccc(S(=O)(=O)N(C)c2ccccc2)c1,-4.95
17,COc1cc(OC)c(C(=O)Nc2cccnc2)cc1OC,3.08
18,CN(C)c1ncc(S(=O)(=O)c2ccccc2)c(N)n1,-5.65
19,CN1CCN(c2ccc(F)cc2N)CC1,-0.88
20,CN1CCN(C2=Cc3ccccc3Sc3cc(F)ccc32)CC1,-12.7
21,CCOc1ccc(S(=O)(=O)NCCC(=O)N2CCC(Cc3ccccc3)CC2)cc1,44.3
22,CCN(CC)S(=O)(=O)c1ccc(N2CCN(CCO)CC2)nc1,-5.66
23,Cc1nc2ccc(NC(=O)c3ccc([N+](=O)[O-])cc3)cc2s1,3.43
24,Cc1nc2ccc(NC(=O)c3cc([N+](=O)[O-])cc([N+](=O)[O-])c3Cl)cc2s1,38.8

row,SMILES,inhibition [%]
1,COc1ccc(S(=O)(=O)N2CCN(CC(=O)Nc3ccccc3Cl)CC2)cc1,-4.47
2,CN(C)C1(CNC(=O)c2ccc(NS(=O)(=O)c3ccc(Cl)c(Cl)c3)cc2)CCCCC1,-3.67
3,CN(C)C1(CNC(=O)Nc2ccccc2)CCCCC1,3.43
4,CCc1cc2c(=O)n(CC(=O)NCCc3ccc(OC)c(OC)c3)cnc2s1,-7.38
5,CCN(CC)C(=O)CN(c1cccc(Br)c1)S(C)(=O)=O,-7.74
6,COC(C/C=C/[C@H](O)[C@@H](C)OCc1ccccc1)OC,-3.21
7,O=C(C1=C[C@H](c2csc3ccccc23)C[C@H](OCCCCO)O1)N1CCN(Cc2ccc3c(c2)OCO3)CC1,59.9
8,O=C(C1=C[C@H](c2csc3ccccc23)C[C@H](OCc2ccc(CO)cc2)O1)N1CCN(Cc2ccc3c(c2)OCO3)CC1,21.8
9,Cc1ccc(/C=C/C(=O)O)cc1S(=O)(=O)N1CCc2ccccc21,-1.47
10,C/C(=N\NC(=O)c1sccc1C)c1cccnc1,-1.12
11,CCN1CC(CN(C)Cc2nc(COc3ccccc3)no2)CC1=O (stereo not drawn),2.85
12,C[C@@H](NCCc1ccc(O)cc1)[C@@H](O)c1ccc(O)cc1,-1.64
13,C[C@H](NCCc1ccc(O)cc1)[C@H](O)c1ccc(O)cc1,1.5
14,CCCCNC(=O)c1c(CSc2ccc(Cl)cc2)noc1C(=O)NCc1ccccc1,8.53
15,CC(C)(C)c1[nH]nc2c1C(Cc1ccccc1)C(C#N)=C(N)O2 (stereo not drawn),-0.95
16,COc1ccccc1Nc1ccc(C(=O)NC2CCCCC2)cn1,-2.47
17,C/C(CC(=O)NC(C)(C)C)=N\NC(=O)COc1ccc(C)cc1Br,2.95
18,C/C(=N\NC(=O)COc1ccc(C)cc1[N+](=O)[O-])c1cccs1,2.03
19,Cc1ccsc1C(=O)OCC(=O)NCc1ccccc1,-4.47
20,COc1cccc(/C=C2\SC(=S)N(CCCC(=O)NC3=NCCS3)C2=O)c1,2.44
21,Cc1cc(C=C2C(=O)N(C)C(=S)N(C)C2=O)c(C)n1C1CCCC1,64.7
22,Cc1cc(C=C2C(=O)N(C)C(=S)N(C)C2=O)c(C)n1C1CCCCC1,-5.32
23,CCOC(=O)C1CCN(S(=O)(=O)c2ccc(-c3cc(C(F)(F)F)n(C)n3)s2)CC1,-4.16
24,Cc1cnc(C(=O)Nc2cccc3ncccc23)cn1,-2.6

row,SMILES,inhibition [%]
1,Cc1c(C)c(C)c(CO/N=C/c2cccs2)c(C)c1C,-0.39
2,COc1cc(NC(C)CCCN)c2ncccc2c1Oc1ccccc1 (stereo not drawn),-3.95
3,COc1cc(NCCCCCCCN)c2ncccc2c1,7.02
4,CCCCC(=O)Nc1cccc(-c2nn3c(C)nnc3s2)c1,8.49
5,Cc1cc(/C=C2/C(=O)NN(c3ccccc3)C2=O)c(C)n1-c1ccc(O)cc1,5.28
6,O=C1NN(c2cccc(Br)c2)C(=O)/C1=C\c1ccc(O)cc1,1.89
7,CN(CC1COc2ccccc2O1)C(=S)NC1CCCCC1 (stereo not drawn),-4.56
8,Cc1nn(Cc2ccc(C(=O)NN)o2)c(C)c1Cl,-6.65
9,Cc1ccc(CNC(=O)c2ccc(Cn3nc(C)c(Cl)c3C)o2)cc1,-10.1
10,COc1cc(/C=N\NC(=O)c2ccc(Cn3nc([N+](=O)[O-])c(Cl)c3C)o2)ccc1O,-5.71
11,Cc1c(Cl)c([N+](=O)[O-])nn1Cc1ccc(C(=O)N/N=C\c2ccccn2)o1,0.01
12,COc1ccc(NC(=O)C(C)N(C)Cc2ccc3ccccc3c2)cc1 (stereo not drawn),0.65
13,NC(N)=NCCCC(NC(=O)c1ccccc1)C(=O)Nc1ccc2ccccc2c1 (stereo not drawn),69.1
14,O=C(CSc1ccc2nnc(-c3ccc(F)cc3)n2n1)NCc1ccco1,-4.01
15,CC1(C)C([N+](=O)[O-])C(c2ccc(Cl)cc2)NC(c2ccc(Cl)cc2)C1[N+](=O)[O-] (stereo not drawn),61.2
16,CCOc1ccc(NC(=O)CSc2ccc3nnc(-c4cccnc4)n3n2)cc1,-11.5
17,O=C(Cc1ccccc1)NNC(=O)Nc1ccc(Cl)c(Cl)c1,9.99
18,CCN(CC)C(=S)Nc1ccc(Cl)c(Cl)c1,7.74
19,Cc1ccc2nc(CSc3nnc(-c4ccncc4)n3C)cc(=O)n2c1,-4.97
20,CCc1nc(SCc2nnc(-c3ccc(C)cc3)o2)c2c(C)c(C)sc2n1,-15.8
21,O=C1NCC(c2ccccc2)C1C(=O)N/N=C/c1ccc(Cl)s1 (stereo not drawn),-0.33
22,O=C1NCC(c2ccccc2)C1C(=O)N/N=C\c1ccc(-c2cccc(Cl)c2Cl)o1 (stereo not drawn),24.5
23,COCCNC(=O)C1CC2Cn3c(nc4cc(Cl)c(Cl)cc43)C2N1C (stereo not drawn),2.07
24,O=C(NCC1CCCO1)c1cc([N+](=O)[O-])ccc1N1CCC(Cc2ccccc2)CC1 (stereo not drawn),32.2

row,SMILES,inhibition [%]
1,CCNC(=O)C(Cc1ccccc1)NC(=O)OCc1ccccc1 (stereo not drawn),-4.3
2,CCOC(=O)CNC(=O)C(CO)NC(=O)OCc1ccccc1 (stereo not drawn) (Cbz-[ξS]-Gly-OEt),5.25
3,COc1cc(OC)cc(C(=O)N[C@H](C(=O)Nc2ccc(NC(C)=O)cc2)C(C)C)c1,-0.98
4,O=c1c(Cc2ccccc2)c(O)ccn1Cc1ccc2c(c1)OCO2,3.04
5,O=C(Nc1cc(=O)[nH]c2nc(-c3ccccc3)nn12)c1ccc(Cl)cc1,-2.49
6,O=C(Nc1cc(=O)[nH]c2ncnn12)c1ccco1,-17.4
7,COCCN(C(=O)COC(=O)/C=C/c1ccc(C)o1)c1c(N)n(Cc2ccccc2)c(=O)[nH]c1=O,-11.7
8,COc1ccccc1N1CCN(C(=O)C2CC=CCC2C(=O)O)CC1 (stereo not drawn),-1.32
9,COc1cccc2c1OCC(C(=O)O)C2 (stereo not drawn),-0.01
10,Cc1ccc(C)c(NNC(=O)C(=O)NNc2cc(C)ccc2C)c1,52.8
11,Cc1ccc(C)c(NC(=S)N(C)C)c1,1.85
12,O=C(Nc1cccc(S(=O)(=O)N2CCCCC2)c1)c1ccc2ncsc2c1,-3.33
13,CC(=O)c1cccc(NC(=O)c2ccc(S(=O)(=O)N3CCCCC3)cc2)c1,-2.95
14,COc1ccc(N(C(=O)Cn2cnc3ccccc32)C(C(=O)NC2CCCCC2)c2ccccc2)cc1 (stereo not drawn),0.85
15,COc1ccc(NS(=O)(=O)c2cccc(NC(=O)CNC(C)=O)c2)cc1,3.07
16,Cc1ccc(C(O)c2nc3ccccc3n2C)cc1 (stereo not drawn),6.67
17,CN1C(=O)Cn2c1nc1ccccc12,6.02
18,Cc1cccc(C)c1NC(=S)N(CCN(C)C)C(C)c1ccccn1 (stereo not drawn),-5.58
19,CN(Cc1cccs1)C(=O)CCc1c[nH]c2ccccc12,4.68
20,COC(=O)c1ccc(CSc2nc(C(F)F)cc(C)c2C#N)o1,-2.24
21,COC(=O)c1ccc(CSc2ncnc3ccccc23)o1,-4.26
